TSHR antag: Antagonists of the Thyroid Stimulating Hormone Receptor: HTS campaign. TSHR-expressing cells, TSH-stimulated cAMP HTRF, 2 h; active compounds read low. activity change, negative = inhibition, % at 11.5 µM. 330,000 compounds, 0.2% hits. AID 504810, 2011;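 active = activity change below a set negative limit, meaning inhibition stronger than a set level, cut at about -70% in these data; inconclusive = activity change between two set negative limits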
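Freshly harvested TSHR cells receive pin-tooled compound, then EC80 TSH at 4nM final. After 2 hours at 37 deg C, antibody in lysis buffer and cAMP-d2 are added; 30 minutes at ambient temperature precede the HTRF read.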
USP2a block: qHTS Assay for Inhibitors of Ubiquitin-specific Protease USP2a Using CHOP2 as the Reporter; Ubiquitin carboxyl-terminal hydrolase 2 (Homo sapiens), O75604; AID 463254, 2010; USP2 core, Ub-CHOP2 coupled fluorogenic reporter, 485/531; Potency, µM (top dose mostly 38.3 µM), hits mostly inhibitors; 330,000 compounds, 0.01% hits
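Deubiquitinase activity read as fluorescence (485/531 nm) after Ub-CHOP2 cleavage activates the enterokinase reporter on its substrate; USP2 core 10nM, Ub-CHOP2 and substrate 25nM each, 30min compound preincubation then 60min RT; data normalized to NEM, curves fitted.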
CBFb RUNX1 block: qHTS Assay for Compounds Blocking the Interaction Between CBF-beta and RUNX1 for the Treatment of Acute Myeloid Leukemia | Runt-related transcription factor 1 (Homo sapiens) + Core-binding factor subunit beta … | AlphaScreen CBFb-His/RUNX1-biotin binding, biochemical | Potency, µM (titrated, usually from 59.8 µM), actives largely listed as inhibitors | 230,000 tested, under 10 active | AID 1477, 2009
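AlphaScreen proximity signal reports loss of binding between His-tagged CBF-beta and biotin-labelled RUNX1, each at 30 nM. Proteins are pre-associated for 20 minutes, compounds added for 15 minutes, then beads for 90 minutes, all at ambient temperature.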
Eya2 phos inh: qHTS Assay for Inhibitors of the Phosphatase Activity of Eya2; Potency, µM (doses to about 76.9 µM), most hits filed as inhibitors; recombinant Eya2, OMFP fluorescence dephosphorylation (OMFP is methylfluorescein phosphate); AID 488837, 2010; 330,000 compounds, 0.006% hits; Protein phosphatase EYA2 (Homo sapiens), O00167
Target sequence (O00167 whole entry, looked up): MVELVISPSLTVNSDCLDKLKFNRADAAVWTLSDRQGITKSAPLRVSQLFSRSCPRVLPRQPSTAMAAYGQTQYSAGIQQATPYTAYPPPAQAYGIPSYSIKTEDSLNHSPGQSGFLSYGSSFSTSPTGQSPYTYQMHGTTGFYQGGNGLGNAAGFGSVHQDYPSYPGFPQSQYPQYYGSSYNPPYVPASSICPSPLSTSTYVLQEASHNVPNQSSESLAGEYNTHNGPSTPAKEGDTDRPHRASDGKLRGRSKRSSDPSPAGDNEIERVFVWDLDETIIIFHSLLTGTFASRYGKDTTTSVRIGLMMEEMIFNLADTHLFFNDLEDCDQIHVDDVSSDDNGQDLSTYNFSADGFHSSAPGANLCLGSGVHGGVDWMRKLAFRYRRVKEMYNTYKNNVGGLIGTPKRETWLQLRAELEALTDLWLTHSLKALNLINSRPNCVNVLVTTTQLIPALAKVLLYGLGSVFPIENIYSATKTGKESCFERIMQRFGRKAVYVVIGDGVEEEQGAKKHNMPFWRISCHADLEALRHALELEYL
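Eya2 protein (added as 0.2 uM solution) was preincubated with compound for 10 min at ambient temperature in 50 mM HEPES pH 7.5, 50 mM NaCl, 5 uM MgCl2, 0.05% BSA, 1 mM DTT. OMFP (added at 50 uM) then reacted 10 min; fluorescence read at 485/525 nm.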
TR SRC2 fluor cs: Total Fluorescence Counterscreen for Inhibitors of the Interaction of Thyroid Hormone Receptor and Steroid Receptor Coregulator 2. TRb/SRC2 Texas Red total fluorescence interference. Potency, µM (highest dose often 106 µM). 280,000 compounds, 0.29% hits; active = well fitted curve in either direction with a large enough effect; inconclusive = small, poorly fitted or top-dose-only effect
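Flags fluorescent or light-absorbing compounds by total fluorescence, S + 2P, at 555 nm excitation and 632 nm emission. Mixture: 20 nM Texas Red SRC2 peptide, 0.6 uM human TRb LBD, 1 uM T3, 5% DMSO; compound exposure 5 h at ambient temperature.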
TRb-SRC2 inh: qHTS for Inhibitors of the Interaction of Thyroid Hormone Receptor and Steroid Receptor Coregulator 2; Thyroid hormone receptor beta (Homo sapiens), P10828; TRbeta-SRC2 peptide binding, fluorescence polarization; receptor liganded with 1 µM T3; Potency, µM (top dose mostly 106 µM), most hits filed as inhibitors; 280,000 compounds, 0.065% hits; AID 1469, 2008; also: nearly all actives have a fitted effect of over 50% in size
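Binding of a 20-amino-acid Texas Red SRC2 peptide (20 nM) to TRb ligand-binding domain (0.6 uM) with agonist T3 at 1 uM was followed by fluorescence polarization after a 5 hr room-temperature incubation.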
Hits are given with their value; 0 = inactive; ? = inconclusive; - = no result shown; [ ] = remark or other dose. A selection: hits, their analogues and other compounds. The true share with any hit is near 0.38%. Unless noted, calls follow the shape of the dose curve; as a rule, active = well fitted curve in the direction sought with a large enough effect; inconclusive = small, poorly fitted or top-dose-only effect, or another doubt; inactive = no such curve, though single readings can be large; an effect the other way counts as inactive or inconclusive.

SMILES	TSHR antag	USP2a block	CBFb RUNX1 block	Eya2 phos inh	TR SRC2 fluor cs	TRb-SRC2 inh
COC(=O)c1ccc(NC(=O)N2CCC(CN3CCc4ccccc4C3)CC2)cc1	-	-	-	-	112µM[quencher]	0
COc1ccc(NC(=S)N(CCCN2CCOCC2)C(C)c2cc3cccc(OC)c3o2)cc1 (stereo not given)	-76	0	0	0	0	0
CCCCCCCCCCO	-	-	-	-	0[5.17e+03 µM]	0[5.17e+03 µM]
Cc1ccc(C(=O)Nc2nc(-c3ccc(F)cc3)cs2)o1	-121	0	-	0	-	-
C=C[Si](OCCOC)(OCCOC)OCCOC	-	-	-	-	0	0
CCN(CC)c1ccc2nc3c(=O)n(C)c(=O)n(C)c3nc2c1	-	-	-	-	22µM[fluorescent]	0
C1CCC2(CCCCO2)OC1	-	-	-	-	0	0
CCOC(=O)c1ccc(N/C=C/C(=O)C(C)(C)C)cc1	0	0	0	0	0	0
CCCCCCCCCCCCO	-	-	-	-	0	0
CN(C)S(=O)(=O)N(CC(=O)NCCSCc1ccccc1Cl)c1ccccc1	-	-	-	-	0	0
CCN(CC)c1ccc(N=Cc2cc(Br)ccc2O)cc1	0	0	0	0	0	50µM
O=[N+]([O-])c1cnc(Sc2ccncn2)s1	-89	0	0	0	0	0
CCOC(=O)N1CCc2c(sc(NCc3ccc(N(C)C)cc3)c2C(=O)Nc2ccccc2OCC)C1	-	-	-	-	0	0
Cc1nn(CC(=O)N2CCN(c3ccccc3)CC2)c(=O)c2cc3sccc3n12	-	-	-	-	0	0
Cc1cc(C(=O)COC(=O)CNS(=O)(=O)c2ccc3ccccc3c2)c(C)n1-c1ccccc1	0	0	0	0	200µM[quencher]	0
O=C(NCCC1=CCCCC1)C1CCN(S(=O)(=O)c2cccc3cccnc23)CC1	0	0	0	0	0	0
O=c1[nH]c2ccc(NCc3ccc(-c4ccccc4)o3)cc2[nH]1	-	-	-	-	0	0
S=c1[nH]nc(-c2cccnc2)n1C1CCCCC1	0	0	0	0	0	0
Cc1cc(SCc2cccc([N+](=O)[O-])c2)nc(=O)[nH]1	0	0	-	0	-	-
O=C(O)c1cccc(NC2=C(Cl)C(=O)c3ccccc3C2=O)c1	-83	0	0	0	0	0
Cc1ccc(Cl)cc1N1CCN(C(=O)C2CCN(S(=O)(=O)c3cccc4nonc34)CC2)CC1	-	-	-	-	7.9µM[quencher]	0
CC/C=C\CCOC(=O)c1ccccc1O	-	-	-	-	0	0
CC(=O)Nc1ccc(S(=O)(=O)NC2=NCN(C(C)C)CN2)cc1	-	-	-	-	13µM[quencher]	0
Cc1[nH]c2c(ccc3cccnc32)c1C	0	0	0	?	0	0
CN(C)c1ccc(N/C=C/C(=O)C(C)(C)C)cc1	?	0	0	0	?	45µM
SMILES	TSHR antag	USP2a block	CBFb RUNX1 block	Eya2 phos inh	TR SRC2 fluor cs	TRb-SRC2 inh
O=C(Cn1ncc(Cl)c(Cl)c1=O)N1CCN(S(=O)(=O)c2ccc3ccccc3c2)CC1	-79	0	0	0	0	0
CCOC(=O)c1c(-c2ccccc2)oc2ccc(NS(=O)(=O)c3ccc(C)cc3)cc12	-	-	-	-	40µM[quencher]	0
O=S(c1ccc(Cl)cc1)c1cc(Cl)c(Cl)cc1Cl (stereo not given)	-	-	-	-	0	0
C=CC1=C(C)C2=NC1=CC1=NC(=CC3=NC(=CC4=NC(=C2)C(C)=C4CCC(=O)O)C(CCC(=O)O)=C3C)C(C=C)=C1C.[Zn]	-	-	?	-	28µM[fluorescent]	13µM
O=c1n(Cc2ccc([N+](=O)[O-])cc2)c2ccccc2c2nc(-c3ccccc3)nn12	-	-	-	-	100µM[quencher]	0
O=C(Nc1nc(-c2ccccc2)cs1)c1ccccc1NS(=O)(=O)c1ccc(F)cc1	-85	0	0	0	?	?
CCOc1ccc(N=C2NC(=O)S/C2=C\c2ccc(Cl)cc2)cc1	0	0	0	0	0	0
COc1ccc2nc(NC(=O)c3nc(S(=O)(=O)Cc4cccc(C)c4)ncc3Cl)sc2c1	-	-	-	-	0	0
COc1ccc(-n2nnnc2SCC(=O)NC2CCCC2)cc1OC	-92	0	-	0	-	-
CN(C)c1ccc(N/C=C/C(=O)c2ccccc2)cc1	0	0	0	0	45µM[fluorescent]	32µM
N/C(Cc1ccc([N+](=O)[O-])cc1)=N\OC(=O)Cc1ccccc1	0	0	0	0	0	0
NC(=O)c1ccc(-n2nnnc2SCC(=O)c2ccc(O)c(O)c2)cc1	0	0	?	0	50µM[quencher]	?
COc1ccc(OC)c(NC(=O)c2nc(S(=O)(=O)Cc3ccccc3)ncc2Cl)c1	-93	0	-	0	-	-
C=C(C)C(=O)OCCN(C)C	-	-	-	-	0	0
COc1ccc(Cl)cc1NC(=O)N1CCC(CN2CCc3ccccc3C2)CC1	-	-	-	-	56µM[quencher]	0
CCOc1cc(CNc2ccc(O)cc2)cc(Br)c1OCc1ccccc1F	0	0	0	0	?	32µM
Cn1c(CNC(=O)C(Cc2ccccc2)NC(=O)c2ccccc2F)cc(=O)n(C)c1=O (stereo not given)	0	0	-	0	-	-
COc1ccc(NC(=O)c2sc3nc4c(cc3c2N)CN(C(C)C)CC4)c(OC)c1	-	-	-	-	0	0
S=c1[nH]nc(-c2ccccc2)n1C1C=CCCC1 (stereo not given)	-71	0	0	0[15.4 µM]	0	0
CC(=O)Oc1c(I)cc(I)cc1C(=O)Nc1ccc(Cl)cc1	-106	0	-	0	-	-
C=CC(=O)OCC(C)OCC(C)OCC(C)OC(=O)C=C (stereo not given)	-	-	-	-	0	0
Cc1cccc(Cc2c(C)nc3c(-c4ccccc4)c(C)[nH]n3c2=O)c1	-	-	-	-	8.9µM[quencher]	0
Cn1cc(Cl)c(C(=O)N/N=C/c2ccc3c4c(cccc24)CC3)n1	-80	0	-	0	-	-
O=c1n(Cc2ccc(F)cc2)c2ccccc2c2nc(-c3ccccc3)nn12	-	-	-	-	0	0
COc1cccc2cc(C(C)N(CCCN3CCOCC3)C(=S)Nc3ccc(C)c(C)c3)oc12 (stereo not given)	0	0	0	0	0	0
CCN(C(=O)C1CCCN(S(=O)(=O)c2c(C)noc2/C=C/N(C)C)C1)c1cccc(C)c1 (stereo not given)	-	-	-	-	0	0
O=C(Nc1ccc(F)c(Cl)c1)N1CCC(CN2CCc3ccccc3C2)CC1	-	-	-	-	0	0
COC(=O)c1nc2n(n1)C(c1cccc(Cl)c1)C1=C(CCCC1=O)N2 (stereo not given)	-85	0	0	0	0	0

Screens: PubChem, National Center for Advancing Translational Sciences (NCATS)
